Each structure is given as a SMILES string. Where “and” joins values, the source holds several entries; their conditions need not be identical. Identical values can stand only once. Records with an inconclusive call do not appear. Some compounds were tested as several samples or in several runs, with calls that do not always agree. Calls of active or inactive are those of the source. Unless noted, calls come from the whole dose curve; as a rule, active = well fitted curve in the direction sought with a large enough effect in the repeat runs; inconclusive = weak or mixed curves; inactive = no such curve, though single readings can be large; an effect the other way counts as inactive or inconclusive.

Experiment [1] addresses Peroxisome proliferator-activated receptor delta (Homo sapiens) (UniProt Q03181). As to the kind of experiment: qHTS assay to identify small molecule agonists of the peroxisome proliferator-activated receptor delta (PPARd) signaling pathway (AID 743212; calls by dose curve; note: % is set by controls: 0 for no effect and ±100 for the full control effect). A digest of the protocol:
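Read-out: beta-lactamase FRET fluorescence after 2 h room-temperature incubation with LiveBLAzer B/G substrate. Cells were HEK293H carrying a UAS-bla reporter for PPARd, treated at 37 C with DMSO-dissolved compounds.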

The nature of experiment [2]: qHTS assay to identify small molecule agonists of the farnesoid-X-receptor (FXR) signaling pathway - cell viability counter screen (AID 743218). Note: nearly all actives have a fitted effect of over 45% in size. Note: potency is the fitted concentration of half-maximal effect. A digest of the protocol:
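Same-well cytotoxicity check on FXR-UAS-bla HEK 293T cells: 5 h attachment, 16 h compound at 37 C, CellTiter-Glo luminescence read at room temperature after 30 min.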

Experiment [3] is described as follows: qHTS assay to identify small molecule antagonists of the farnesoid-X-receptor (FXR) signaling pathway - cell viability counter screen (AID 743221; active = well fitted cell-killing curve with a large enough effect in the repeat runs, not every such curve was filed as active; note: nearly all actives have a fitted effect of over 50% in size; note: potency is the fitted concentration of half-maximal effect). A digest of the protocol: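 Luminescence from CellTiter-Glo measures cytotoxicity in GeneBLAzer FXR-UAS-bla HEK 293T cells. Cells were exposed to compounds with 50 uM chenodeoxycholic acid (final) for 16 h at 37 C, in wells also used for the reporter readout.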
(In general: qHTS replaces the single test concentration by a dilution series.)

Experiment [4] deals with Vitamin D3 receptor (Homo sapiens) (UniProt P11473). Nature of the experiment: qHTS assay to identify small molecule agonists of the vitamin D receptor (VDR) signaling pathway (AID 743222; calls by dose curve; note: % is set by controls: 0 for no effect and ±100 for the full control effect). The method in brief: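 Using LiveBLAzer B/G FRET detection, agonism was scored in VDR-bla cells exposed overnight (16 h, 37C) to DMSO-dissolved compounds; substrate incubation was 2 h at room temperature.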

Experiment [5] shares this target. As to the kind of experiment: qHTS assay to identify small molecule antagonists of the vitamin D receptor (VDR) signaling pathway (AID 743223; active = well fitted inhibition curve with a large enough effect in the signal ratio in the repeat runs, not every such curve was filed as active; the % refers to the signal ratio; note: % is set by controls: 0 for no effect and ±100 for the full control effect). A digest of the protocol: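 Antagonist mode uses 1alpha,25-dihydroxyvitamin D3 at 3 nM final as stimulus. VDR-bla cells receive compounds in DMSO, incubate 16 h at 37C, then a beta-lactamase FRET substrate for 2 h at room temperature before fluorescence measurement.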

Experiment [6] in a line: qHTS assay to identify small molecule antagonists of the vitamin D receptor (VDR) signaling pathway - cell viability counter screen (AID 743225). Note: nearly all actives have a fitted effect of over 50% in size. Note: potency is the fitted concentration of half-maximal effect. The method in brief: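 Read-out: CellTiter-Glo luminescence measured 30 min after reagent addition at room temperature. Cells were VDR-bla HEK 293T exposed 16 h at 37C, 5% CO2, to compound with 3 nM final calcitriol agonist.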

A short description of experiment [7]: qHTS assay to identify small molecule agonists of the endoplasmic reticulum stress response signaling pathway (AID 1159516; active = well fitted activation curve with a large enough effect in the signal ratio in the repeat runs, not every such curve was filed as active; the % refers to the signal ratio; note: % is set by controls: 0 for no effect and ±100 for the full control effect). The method in brief: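 For this screen, HeLa cells stably carrying beta-lactamase under the ER stress response element received test compounds, positive controls or DMSO for 5 hr at 37 C; B/G FRET substrate was then added and dual-wavelength emission recorded.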

Experiment [8] is described as follows: qHTS assay to identify small molecule agonists of the endoplasmic reticulum stress response signaling pathway - cell viability counter screen (AID 1159517; calls by dose curve; note: nearly all actives have a fitted effect of over 50% in size; note: potency is the fitted concentration of half-maximal effect). The method in brief:
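Steps: seed 1,500 ESRE-bla HeLa cells per well; incubate overnight at 37 C, 5% CO2; add compounds in DMSO for 5 hr; run FRET substrate 2 hr RT; add CellTiter-Glo, wait 30 min, read luminescence.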

The target of experiment [9] is Nuclear receptor ROR-gamma (Homo sapiens) (UniProt P51449). Nature of the experiment: qHTS assay to identify small molecule antagonists of the retinoid-related orphan receptor gamma (ROR-gamma) signaling pathway (AID 1159521; note: nearly all actives have a fitted effect of over 50% in size; note: potency is the fitted concentration of half-maximal effect). A digest of the protocol: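 CHO Tet-on RORγ, RORE-luc reporter. Cpd 2 h pre-incubation, then dox hyclate 1 uM final, 16 h, 37 C/5% CO2. ONE-Glo luminescence; decrease = antagonist.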

Experiment [10] is described as follows: qHTS assay to identify small molecule agonists of the AP-1 signaling pathway - cell viability counter screen (AID 1159525; calls by dose curve; note: nearly all actives have a fitted effect of over 55% in size; note: potency is the fitted concentration of half-maximal effect). The method in brief:
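Same-well cytotoxicity counter screen of the Tox21 10K library in ME-180 cells. The readout is ATP-dependent luminescence after 5 h compound treatment. Data are normalised to DMSO and tetra n-octyl ammonium bromide controls.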

In experiment [11] the target is Retinoic acid receptor RXR-alpha (Homo sapiens) (UniProt P19793). As to the kind of experiment: qHTS assay to identify small molecule agonists of the RXR signaling pathway (AID 1159527; calls by dose curve; note: % is set by controls: 0 for no effect and ±100 for the full control effect; nearly all actives have a fitted effect of over 35% in size). A digest of the protocol: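 Read-out: beta-lactamase FRET ratio (405 nm excitation, 460 and 530 nm emission) after 2 hr substrate loading at room temperature. Cells were RXR-alpha-UAS-bla HEK 293T treated with compounds for 16 hr in 2% charcoal-stripped FBS medium.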

Experiment [12] is described as follows: qHTS assay to identify small molecule agonists of the peroxisome proliferator-activated receptor delta (PPARd) signaling pathway - cell viability counter screen (AID 743211). Note: nearly all actives have a fitted effect of over 55% in size. Note: potency is the fitted concentration of half-maximal effect. A digest of the protocol:
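HEK293H PPARd-bla, 3000 cells/well; 5 h preincubation 37C/5% CO2; cpd in DMSO, 17 h 37C; B/G FRET substrate 2 h RT; CellTiter-Glo 30 min RT, luminescence.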

Experiment [13] can be described thus: qHTS assay to identify small molecule antagonists of the peroxisome proliferator-activated receptor delta (PPARd) signaling pathway - cell viability counter screen (AID 743213). Note: nearly all actives have a fitted effect of over 50% in size. Note: potency is the fitted concentration of half-maximal effect. The method in brief:
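CellTiter-Glo was added to PPARd-bla HEK293H wells following 17 h compound treatment in the presence of 300 nM L165041. Luminescence was recorded after 30 min at room temperature.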

For experiment [14], the target named is Peroxisome proliferator-activated receptor delta (Homo sapiens) (UniProt Q03181). As to the kind of experiment: qHTS assay to identify small molecule antagonists of the peroxisome proliferator-activated receptor delta (PPARd) signaling pathway (AID 743215; active = well fitted inhibition curve with a large enough effect in the signal ratio in the repeat runs, not every such curve was filed as active; the % refers to the signal ratio). The method in brief: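 Screen format: qHTS, antagonist mode. HEK293H PPARd-bla cells received compound and 300 nM L165041 (final), 17 h, 37 C. Beta-lactamase detected via FRET substrate fluorescence, 2 h, room temperature.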

Experiment [15] can be described thus: qHTS assay to identify small molecule agonists of the vitamin D receptor (VDR) signaling pathway - cell viability counter screen (AID 743224). Note: nearly all actives have a fitted effect of over 50% in size. Note: potency is the fitted concentration of half-maximal effect. A digest of the protocol: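 Counter screen for cytotoxicity: VDR-bla cells at 2,000 cells/well, 16 h compound exposure, then CellTiter-Glo luminescence after the beta-lactamase measurement.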
Experiment [16] can be described thus: qHTS assay to identify small molecule antagonists of the retinoid-related orphan receptor gamma (ROR-gamma) signaling pathway - cell viability counter screen (AID 1159520). Note: nearly all actives have a fitted effect of over 50% in size. Note: potency is the fitted concentration of half-maximal effect. A digest of the protocol: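 Tet-on ROR gamma CHO cells were given compounds for 2 hr, then doxycycline hyclate at 1 uM final, and incubated 16 hr at 37 C. Viability was measured as ATP content by CellTiter-Glo luminescence.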

Experiment [17] can be described thus: qHTS assay to identify small molecule agonists of the AP-1 signaling pathway (AID 1159526; calls by dose curve; note: % is set by controls: 0 for no effect and ±100 for the full control effect).
The target of experiment [18] is Bile acid receptor (Homo sapiens) (UniProt Q96RI1). Nature of the experiment: qHTS assay to identify small molecule agonists of the farnesoid-X-receptor (FXR) signaling pathway (AID 743220; active = well fitted activation curve with a large enough effect in the signal ratio in the repeat runs, not every such curve was filed as active; the % refers to the signal ratio; note: % is set by controls: 0 for no effect and ±100 for the full control effect). A digest of the protocol:
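FXR-UAS-bla HEK 293T cells carrying a UAS-driven beta-lactamase reporter were plated for 5 h at 37C/5% CO2, then exposed to DMSO-dissolved Tox21 10K compounds for 16 h at 37C. A LiveBLAzer B/G FRET substrate was loaded for 2 h at room temperature before fluorescence reading.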

For experiment [19] the target is unchanged. As to the kind of experiment: qHTS assay to identify small molecule antagonists of the farnesoid-X-receptor (FXR) signaling pathway (AID 743217; active = well fitted inhibition curve with a large enough effect in the signal ratio in the repeat runs, not every such curve was filed as active; the % refers to the signal ratio; note: % is set by controls: 0 for no effect and ±100 for the full control effect). The method in brief:
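Quantitative HTS, beta-lactamase reporter format: FXR-UAS-bla HEK 293T cells co-treated 16 h at 37 °C with compounds and 50 uM final chenodeoxycholic acid, then read by B/G FRET fluorescence.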

Sequence of Vitamin D3 receptor (Homo sapiens) (P11473 whole entry, looked up): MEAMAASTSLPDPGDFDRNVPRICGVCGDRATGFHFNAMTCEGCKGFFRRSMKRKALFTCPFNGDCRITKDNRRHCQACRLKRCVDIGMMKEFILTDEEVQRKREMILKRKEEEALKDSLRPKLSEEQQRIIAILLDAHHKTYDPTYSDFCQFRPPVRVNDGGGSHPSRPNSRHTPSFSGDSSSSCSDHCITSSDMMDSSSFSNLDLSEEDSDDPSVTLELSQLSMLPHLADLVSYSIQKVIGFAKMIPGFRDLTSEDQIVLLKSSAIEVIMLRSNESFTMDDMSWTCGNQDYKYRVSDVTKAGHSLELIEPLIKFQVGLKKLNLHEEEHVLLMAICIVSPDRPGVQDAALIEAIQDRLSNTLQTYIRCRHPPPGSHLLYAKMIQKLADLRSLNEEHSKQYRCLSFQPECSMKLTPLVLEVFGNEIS
Sequence of Bile acid receptor (Homo sapiens) (Q96RI1 whole entry, looked up): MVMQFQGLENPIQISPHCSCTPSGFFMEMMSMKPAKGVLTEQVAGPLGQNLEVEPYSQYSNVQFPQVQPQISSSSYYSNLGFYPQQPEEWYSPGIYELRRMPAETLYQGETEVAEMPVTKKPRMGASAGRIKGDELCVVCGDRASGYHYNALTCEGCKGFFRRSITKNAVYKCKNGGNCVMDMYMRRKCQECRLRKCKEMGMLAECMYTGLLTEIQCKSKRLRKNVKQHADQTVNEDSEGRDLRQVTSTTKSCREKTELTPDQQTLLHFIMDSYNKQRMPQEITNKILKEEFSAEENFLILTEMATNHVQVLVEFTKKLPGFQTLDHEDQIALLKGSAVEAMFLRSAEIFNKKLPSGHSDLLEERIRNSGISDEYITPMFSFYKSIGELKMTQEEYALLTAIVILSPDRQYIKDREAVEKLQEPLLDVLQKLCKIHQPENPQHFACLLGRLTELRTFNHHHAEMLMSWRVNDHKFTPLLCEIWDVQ
Sequence of Peroxisome proliferator-activated receptor delta (Homo sapiens) (Q03181 whole entry, looked up): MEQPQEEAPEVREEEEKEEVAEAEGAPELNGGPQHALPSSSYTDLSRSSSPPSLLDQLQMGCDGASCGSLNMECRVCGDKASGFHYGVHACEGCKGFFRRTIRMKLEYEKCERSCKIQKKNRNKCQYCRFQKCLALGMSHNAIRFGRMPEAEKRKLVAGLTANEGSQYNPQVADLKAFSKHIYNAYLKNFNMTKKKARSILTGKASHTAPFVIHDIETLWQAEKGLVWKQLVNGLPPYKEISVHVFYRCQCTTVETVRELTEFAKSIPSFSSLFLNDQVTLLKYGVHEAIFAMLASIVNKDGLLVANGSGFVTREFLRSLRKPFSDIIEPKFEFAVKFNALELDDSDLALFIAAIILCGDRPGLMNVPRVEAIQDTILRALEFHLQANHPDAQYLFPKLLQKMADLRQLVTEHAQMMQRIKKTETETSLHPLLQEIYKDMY
Sequence of Retinoic acid receptor RXR-alpha (Homo sapiens) (P19793 whole entry, looked up): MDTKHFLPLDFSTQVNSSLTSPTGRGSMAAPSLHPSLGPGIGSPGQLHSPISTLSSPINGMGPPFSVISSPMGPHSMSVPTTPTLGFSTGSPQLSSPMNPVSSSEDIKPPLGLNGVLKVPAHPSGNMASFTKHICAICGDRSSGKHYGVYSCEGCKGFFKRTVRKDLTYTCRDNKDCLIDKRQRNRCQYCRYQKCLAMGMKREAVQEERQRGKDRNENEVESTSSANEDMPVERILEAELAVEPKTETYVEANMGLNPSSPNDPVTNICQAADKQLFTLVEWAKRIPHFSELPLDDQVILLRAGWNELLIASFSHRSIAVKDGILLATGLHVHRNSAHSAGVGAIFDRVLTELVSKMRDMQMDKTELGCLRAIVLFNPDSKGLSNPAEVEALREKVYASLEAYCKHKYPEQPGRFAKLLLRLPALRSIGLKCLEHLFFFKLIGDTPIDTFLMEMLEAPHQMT

In the case of `COc1ccc(N)cc1N`, the Potency result in experiment [1], in experiment [2], in experiment [3], in experiment [4], in experiment [5] and in [6] was “inactive” each time. The Potency result in [7] and in experiment [8] was “inactive” each time. In addition, the Potency in experiment [9] was 7.08 µM (active) and 14.7 µM (active); in experiment [10], 50.5 µM (active) and inactive. Moreover, the compound was classed as inactive in experiment [11].
For `CN(C)CCc1c[nH]c2cccc(O)c12`, the Potency entry in experiment [12], in [1], in [13], in experiment [14], in [2] and in experiment [4] was “inactive” throughout. Moreover, the Potency entry in [5], in experiment [6], in experiment [7], in experiment [8], in experiment [9] and in experiment [10] was “inactive” each time.
In the case of `O=C(NC(=O)c1c(F)cccc1F)Nc1cc(Cl)c(OC(F)(F)C(F)F)c(Cl)c1`, the Potency result in [12], in experiment [13], in [14], in experiment [2], in experiment [3] and in experiment [15] was “inactive” each time. The Potency entry in experiment [6], in experiment [8], in [16], in experiment [9], in experiment [10] and in experiment [17] was “inactive” throughout.
As to `CCCCCCCCCCCCCCCC[n+]1ccccc1`, the Potency is 23.7 µM (active) [middle of 4 runs] in [12]; 25.7 µM (active) and 21.9 µM (active) and 24.2 µM (active) in [13]; 51.3 µM (active) and 43.6 µM (active) and 29.8 µM (active) in experiment [3]; 25.7 µM (active) [middle of 4 runs] in [15]; 24.2 µM (active) [middle of 4 runs] in experiment [6]; 34.7 µM (active) and 34.2 µM (active) and 12 µM (active) in [8]. Also, the Potency in [16] was 54.5 µM (active) [middle of 4 runs]; in experiment [9], 4.27 µM (active) [middle of 4 runs]; in [10] it was 32.3 µM (active) and 54.9 µM (active) and 43 µM (active).
For the compound `ClC(Cl)=C(c1ccc(Cl)cc1)c1ccc(Cl)cc1`, the Potency in experiment [12] is 24.5 µM (active); in experiment [2], 38.9 µM (active); in experiment [15], “inactive and 38.9 µM (active)”; in experiment [8], 54.9 µM (active); in experiment [9], 62.6 µM (active); in [10] it was 44.7 µM (active). For the same compound, the Potency entry in experiment [1], in [13], in [14], in [3], in experiment [4] and in experiment [5] was “inactive” in each case. In addition, the Potency result in [6] and in experiment [16] was “inactive” throughout. Moreover, the compound was called inactive in experiment [18].
For the compound `N#C/C=C/C#N`, the Potency entry in experiment [13], in [14], in experiment [3], in experiment [5], in experiment [15] and in experiment [6] was “inactive” throughout. In addition, the Potency result in [8], in experiment [16], in [9], in experiment [10] and in experiment [17] was “inactive” in each case. In experiment [2], the Potency is 51.3 µM (active). Moreover, the result in experiment [11] was inactive.
For `O=[N+]([O-])c1ccc(Oc2ccc(C(F)(F)F)cc2[N+](=O)[O-])cc1`, the Potency entry in experiment [12], in experiment [1], in experiment [13], in [19], in experiment [3] and in experiment [4] was “inactive” throughout. The Potency result in experiment [15], in [6], in experiment [7], in experiment [8], in [9] and in experiment [10] was “inactive” each time. Also, the Potency result in [17] is “inactive”. Also, in [18], the outcome was inactive.

Values taken from PubChem BioAssay (Tox21).
